# Assay results reported in PubChem BioAssay AID504599 (National Center for Advancing Translational Sciences (NCATS), 2011).
# Calls of active or inactive are those of the source. Calls follow the shape of the dose curve; as a rule, active = well fitted inhibition curve with a large enough effect; inconclusive = small, poorly fitted or top-dose-only effect; inactive = flat fitted curve, though single readings scatter.
# Assay: Quantitative high throughput screen for delayed death inhibitors of the malarial parasite plastid, 96 hour incubation.
# Conditions: P. falciparum luciferase growth
# Excerpt: NIH Molecular Libraries Probe Production Network [MLPCN] NIH Chemical Genomics Center [NCGC] MLPCN Grant: R21 NS059500 Assay Provider: David Fidock and Eric Ekland, Columbia University The goal of this screen is to discover new antimalarial compounds that act by inhibiting the development of the apicoplast in the malarial parasite Plasmodium falciparum. The biochemical processes that make this organelle essential for erythrocytic stage parasites are not well understood. However, antibiotics, such as azithromycin and tetracycline, which target the apicoplast translational machinery, have a potent antimalarial effect. […] We have developed a cell-based assay that measures parasite growth based on the expression of an integrated copy of a firefly luciferase reporter. […] Growth inhibition is detected by a decrease in luciferase activity
# Four microliters of culture medium (RPMI 1640 with 0.5% w/v Albumax (GIBCO), 24 mM sodium bicarbonate and 10 ug/mL gentamycin) were dispensed by a Multi-drop Combi into white solid 1536-well plates (Grenier) and 23 nL compound was added by a pin tool. […] Two microliters of luciferase detection reagent was added and luminescence was detected by a ViewLux (PerkinElmer) reader
row,SMILES,Potency
1,COCCOC(=O)N(C)C[C@@H]1OCCCC[C@H](C)Oc2ccc(NC(=O)Nc3ccccc3)cc2C(=O)N([C@@H](C)CO)C[C@H]1C,17.9 µM (active)
2,COc1ccc(COC[C@H](C)N2C[C@@H](C)[C@H](CN(C)S(=O)(=O)c3ccc(F)cc3)OCCCC[C@H](C)Oc3ccc(NC(=O)Nc4ccccc4)cc3C2=O)cc1,0.0025 µM (active)
